Results filed as inconclusive are left out. The source made the active and inactive calls. Calls come from the whole dose curve; as a rule, active = well fitted curve in the direction sought with a large enough effect; inconclusive = small, poorly fitted or top-dose-only effect, or another doubt; inactive = no such curve, though single readings can be large; an effect the other way counts as inactive or inconclusive.
Tests used:
[1] = Validation qHTS assay for inhibitors of Activation Induced Cytidine Deaminase (AID): UDG Counterscreen signal (AID 1347427); conditions: biochemical UDG counterscreen, fluorescence signal; series mostly up to 115 µM; note: 0% is about no effect
In short: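 Fluorescence at 560 nm excitation, 665 nm emission reports UDG signal after 250 mM NaOH (2x) addition and 30 min. Enzymes (AID 1 uM, UDG 2 U/mL, at 4/3x) preincubated 10 min with compound, then 4 h with 4x 250 nM DJC20/DJC23 substrate at room temperature.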

[2] = molecular target: Single-stranded DNA cytosine deaminase (Homo sapiens) (UniProt Q9GZX7); assay: Validation qHTS assay for inhibitors of Activation Induced Cytidine Deaminase (AID): AID signal (AID 1347429); conditions: Recombinant AID, FRET ssDNA deamination with UDG, fluorescence; series mostly up to 115 µM; note: potency is the fitted concentration of half-maximal effect
In short: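 Compounds (up to 114 uM final) are tested against AID plus UDG using DJC20/DJC23 FRET substrate. Reactions incubate 4 hr at room temperature, receive NaOH for 30 min, and are read at Ex 540/Em 590 nm.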

[3] = molecular target: Calcium and integrin-binding protein 1 (Homo sapiens) (UniProt Q99828); assay: Validation qHTS for Identification of Calcium Integrin Binding protein 1 (CIB1) Competitor (AID 1508618); conditions: CIB1-GST / FITC-alphaIIb peptide fluorescence polarization; series mostly up to 114 µM; note: % is set by controls: 0 for no effect and ±100 for the full control effect
In short: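 CIB1-GST (1 uM final) incubated 15 min at room temperature with compounds (up to 114 uM), then FITC-labelled alphaIIb peptide (100 nM) added. FP read (Ex 480/Em 540) after 15 min, pH 7.4 buffer containing 5 mM CaCl2.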

[4] = Primary qHTS for small molecule stabilizers of the endoplasmic reticulum resident proteome: Secreted ER Calcium Modulated Protein (SERCaMP) assay (AID 1508630); conditions: SH-SY5Y GLuc-SERCaMP (Gaussia luciferase released on ER calcium loss) secretion, thapsigargin, luminescence; series mostly up to 38.4 µM; note: potency is the fitted concentration of half-maximal effect
In short: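 The SH-SY5Y reporter protocol was run at 3 concentrations up to 38.3 uM (primary) or 11 concentrations (follow-up): 16 h compound, 100 nM thapsigargin for 4 h, then extracellular luciferase luminescence.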

[5] = Primary qHTS for inhibitors of La Crosse Virus (LACV) - induced cell death in SH-SY5Y cells (AID 1508616); conditions: SH-SY5Y LACV cytopathicity rescue, ATP luminescence, 6 d; series mostly up to 4.29 µM;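 note: top concentration of the series differs between compounds; 0% = infected DMSO wells and 100% = uninfected DMSO wells; higher means more rescue of cells from virus-induced death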
In short: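 Screening measures cell viability in LACV-infected SH-SY5Y cultures. Compound was added before virus (0.01 MOI), and ATP was detected by luminescence 6 days later.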

[6] = molecular target: Calcium and integrin-binding protein 1 (Homo sapiens) (UniProt Q99828); assay: Primary qHTS for Identification of Calcium Integrin Binding Protein 1 (CIB1) Competitor (AID 1508620); conditions: CIB1-GST / FITC-alphaIIb peptide fluorescence polarization; series mostly up to 114 µM;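 note: GST tagged CIB1 binding a fluorescein labelled alphaIIb integrin peptide tracer; top concentration of the series differs between compounds; % is set by controls: 0 for no effect and ±100 for the full control effect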
In short: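 Fluorescence polarization competition: GST-tagged CIB1 (1 uM final) preincubated with compound 15 min at room temperature, then FITC-labelled alphaIIb peptide (100 nM final) added. After 15 min at room temperature, polarization read at Ex 480/Em 540.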

[7] = Counterscreen qHTS for small molecule stabilizers of the endoplasmic reticulum resident proteome: GLuc-NoTag assay (AID 1508627); conditions: Gaussia luciferase NoTag secretion counterscreen, luminescence, thapsigargin 100 nM for final 4 h; series mostly up to 76.4 µM;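 note: SH-SY5Y cells given compound then 100 nM thapsigargin to empty ER calcium; 0% = thapsigargin alone and -100% = DMSO vehicle control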
In short: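 Counterscreen line: SH-SY5Y-GLuc-NoTag. Seed, 5 h; compound, 19 h; thapsigargin 100 nM, 4 h; 37C/5% CO2. Readout: secreted GLuc luminescence, coelenterazine 0.07x final, no lysis.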

[8] = molecular target: Calcium and integrin-binding protein 1 (Homo sapiens) (UniProt Q99828); assay: Confirmatory qHTS for Identification of Calcium Integrin Binding Protein 1 (CIB1) Competitor (AID 1508617); conditions: CIB1 binding competition assay, biochemical qHTS; series mostly up to 114 µM; note: potency is the fitted concentration of half-maximal effect; nearly all actives have a fitted effect of over 65% in size
In short: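 Compounds at up to 114 uM final met 1 uM GST-tagged CIB1 for 15 min at room temperature (HEPES pH 7.4, 5 mM CaCl2). FITC-labelled alphaIIb peptide, 100 nM, added; polarization read after 15 min more.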

[9] = Cell Viability qHTS for small molecule stabilizers of the endoplasmic reticulum resident proteome (AID 1508629); conditions: cell viability counter-screen, 100 nM thapsigargin for final 4 h;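 note: human SH-SY5Y neuroblastoma cells carrying the GLuc-SERCaMP reporter; compound exposure about 46 h in total before the viability read; % is set by controls: 0 for no effect and ±100 for the full control effect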

Sequence of Calcium and integrin-binding protein 1 (Homo sapiens) (Q99828 whole entry, looked up): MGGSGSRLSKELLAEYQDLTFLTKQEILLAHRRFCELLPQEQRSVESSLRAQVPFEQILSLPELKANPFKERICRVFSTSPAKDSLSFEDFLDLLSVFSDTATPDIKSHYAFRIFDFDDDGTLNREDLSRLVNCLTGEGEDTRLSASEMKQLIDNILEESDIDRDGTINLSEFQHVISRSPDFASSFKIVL
Sequence of Single-stranded DNA cytosine deaminase (Homo sapiens) (Q9GZX7 whole entry, looked up): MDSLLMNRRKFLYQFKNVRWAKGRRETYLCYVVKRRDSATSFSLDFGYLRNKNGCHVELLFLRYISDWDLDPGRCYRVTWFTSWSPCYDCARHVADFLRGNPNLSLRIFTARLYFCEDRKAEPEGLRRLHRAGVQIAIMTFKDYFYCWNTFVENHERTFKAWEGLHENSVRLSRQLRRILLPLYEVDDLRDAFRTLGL

N[C@@H](Cc1cnc[nH]1)C(=O)O
inactive: outcome [1] | Potency [2] | outcome [3] | Potency [4]

CC(C)COC(=O)OCN1C(=O)CN(CCN2CC(=O)N(COC(=O)OCC(C)C)C(=O)C2)CC1=O
inactive: outcome [1] | Potency [2] | Potency [5] | outcome [3] | Potency [4]

N[C@H](CO)C(=O)O
inactive: outcome [1] | Potency [2] | Potency [5] | outcome [3] | Potency [4]

CCCC1O[C@@H]2C[C@H]3[C@@H]4CCC5=CC(=O)C=C[C@]5(C)[C@H]4[C@@H](O)C[C@]3(C)[C@]2(C(=O)CO)O1 (stereo partly drawn)
inactive: outcome [1] | Potency [2] | Potency [5] | outcome [3] | Potency [4]

C1CCc2nnnn2CC1
inactive: outcome [1] | Potency [2] | Potency [5] | outcome [3] | Potency [4]

CC(=O)O[C@H]1C[C@@H]2CC[C@@H]3[C@H](CC[C@@]4(C)[C@H]3C[C@H]([N+]3(C)CCCCC3)[C@@H]4OC(C)=O)[C@@]2(C)C[C@@H]1[N+]1(C)CCCCC1
inactive: outcome [1] | Potency [5] | outcome [3] | Potency [4]
active: Potency [2] 7.94 µM

Nc1cc(Cl)c(NC2=NCCN2)c(Cl)c1
inactive: outcome [1] | Potency [2] | Potency [5] | outcome [3] | Potency [4]

CC(CCc1ccccc1)NCC(O)c1ccc(O)c(C(N)=O)c1 (stereo not drawn)
inactive: outcome [1] | Potency [2] | Potency [5] | outcome [3] | Potency [6]

CN1C2CCC1CC(OC(=O)c1c[nH]c3ccccc13)C2 (stereo not drawn)
inactive: outcome [1] | Potency [2] | Potency [5] | outcome [3] | outcome [7]

CN(C(=O)CN(CCO)CC(=O)N(C)C(C)(C)Cc1ccccc1)C(C)(C)Cc1ccccc1
inactive: Potency [5]

CC1(C)CCC(NC(=O)[C@@H](N)CCC(=O)O)CC1
inactive: outcome [1] | Potency [2] | Potency [5] | outcome [3] | Potency [4]

Oc1c(I)cc(Cl)c2cccnc12
inactive: Potency [5]

CC[C@H](C)C(=O)O[C@H]1CCC=C2C=C[C@H](C)[C@H](CC[C@@H]3C[C@@H](O)CC(=O)O3)[C@H]21
active: Potency [4] 2 µM
inactive: outcome [1] | Potency [2] | outcome [3]

CCC(NC(C)C)C(O)c1ccc(O)c(O)c1 (stereo not drawn)
inactive: outcome [1] | Potency [2] | outcome [3] | Potency [4]

CC(C)COC(=O)c1ccc(N)cc1
inactive: Potency [5] | Potency [6]

CC(C)C[C@H]1C(=O)N2CCC[C@H]2[C@]2(O)O[C@](NC(=O)[C@@H]3C=C4c5cccc6[nH]c(Br)c(c56)C[C@H]4N(C)C3)(C(C)C)C(=O)N12
inactive: outcome [1] | Potency [2] | Potency [5] | outcome [3]

CN(C)CC/C=C1\c2ccccc2Sc2ccc(Cl)cc21
inactive: Potency [5]

COc1cc(C=C2CCC/C(=C\c3ccc(O)c(OC)c3)C2=O)ccc1O
inactive: Potency [5]

CCOc1ccc2nc3cc(N)ccc3c(N)c2c1
active: Potency [8] 25.1 µM
inactive: Potency [5] | Potency [4]

Oc1ccc(O)cc1
inactive: outcome [1] | Potency [2] | outcome [3] | Potency [6] | outcome [7] | max response [9] -23.4%

NC[C@H]1O[C@H](O[C@H]2[C@H](O)[C@@H](O[C@H]3O[C@H](CO)[C@@H](O)[C@H](N)[C@H]3O)[C@H](N)C[C@@H]2N)[C@H](N)[C@@H](O)[C@@H]1O
inactive: Potency [5]

C[C@]12CC[C@@H]3c4ccc(O)cc4CC[C@H]3[C@@H]1CC[C@@H]2O
inactive: outcome [1] | Potency [2] | Potency [5] | Potency [4]

CCCn1c(=O)[nH]c(=O)c2[nH]cnc21
inactive: outcome [1] | Potency [2] | Potency [5] | outcome [3] | Potency [4]

C[N+]1(CCCCC[N+]2(C)CCCC2)CCCC1
inactive: outcome [1] | Potency [2] | Potency [5] | outcome [3] | Potency [4]

CNCCC=C1c2ccccc2CCc2ccccc21
inactive: outcome [1] | Potency [2] | outcome [3] | Potency [4]

CNCCC(Oc1ccccc1C)c1ccccc1 (stereo not drawn)
inactive: outcome [1] | Potency [2] | Potency [5] | outcome [3] | Potency [4]

C[C@@H]1C(=O)NC2=Nc3cccc(Cl)c3CN21
inactive: outcome [1] | Potency [2] | Potency [5] | outcome [3]

CC(C)(CO)[C@@H](O)C(=O)NCCCO
inactive: Potency [5]

COC(=O)[C@H]1[C@H]2C[C@H]3c4[nH]c5ccccc5c4CCN3C[C@H]2CC[C@@H]1O
inactive: outcome [1] | Potency [2] | Potency [4]

O=C1CCC(c2ccc(-n3ccnc3)cc2)=NN1
inactive: outcome [1] | Potency [2] | Potency [5] | outcome [3] | Potency [4]

— PubChem BioAssay (NCATS)
